# The supplement of paper PMC6555819
# Test system: RARb:RXRa (NR concentration 270 nM, RXRa partner concentration 90 nM)
# Test: PBM binding z-score (relative to random genomic background probes); higher = stronger binding; sequences stand for … in GC…GCGATTGACAGCGTAGAATGAAGG
# Outline: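 Scanned fluorescence from custom Agilent 4×180K protein-binding microarrays was regression-normalized. Binding z-scores use random background probes as reference. Ligand-free nuclear receptor dimers were incubated on the arrays for 1 h and detected with antibodies against each partner (one per run).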
row,Sequence,PBM binding z-score
1,ATCGAAAGGTCGACGAGGTGAATATACACCGTTT,3.94
2,CGTCCTAGGTCAAGGTCAGTGAAAGAGACTCGAA,5.01
3,CTCGAAAGGTCGTGCTCAGGTGAGCATACCAAAC,3.92
4,ATCGAAAGGTCGAAGGTGAGTATACCCACCCGAA,3.82
5,CCGGCTGGGGCAGAAAGGTTACCATACCATCCGG,1.85
6,AGAATGAGGTTATTAAGACCAGGGAATTGCGGTC,1.38
7,ATCGAACGGTCGAAGGTGAGTATACCCACCCGAA,1.05
8,CATACAGGGTCAGCTAGGCAAGAGTAGGGACGGC,3.91
9,AGAATGAGGTTAAGATCAGGGAAACAGAATACAT,2.01
10,ACAGACAGGTGAGGGAAGGTAACTCAGCTGGACG,0.622
11,GCTAGTTGGTCAGTAGAAGGTCACACACCGGTCG,3.19
12,CCAGACAGGTGAGAAGGCAACTCAGCCTCGATTA,0.272
13,ATCTCTAGGTAAAGTTCCGTGAAAGATCGATAGA,0.403
14,TCTAGTTGGTCACGGAGGTCACGCACGACGGGTA,4.33
15,TTACCATGGTGAAAGGTCGTTGATGCACGCCTTG,1.94
16,CGAACTAGGTCATTGACAGGACATTGAATAGTAA,3.52
17,GGAACGAGGGCAAGTAGATAGCAGAGTTTGATGG,2.46
18,AGAACGAGGGCACGCTGAGTTGATCGCAGAGTAG,2.57
19,CATCCAGGGTCAGCTAGGCCAGAGTAGGGACGGC,4.03
20,CCGAGTAGGTTATGGGGAATTCAGGCAACGGTGA,0.784
21,ACTCGGAGGACAAAGGTCGGAGCTACGCCAGTGA,2.34
22,GGAACGAGGGCAAAGTTGACAGCATCTGTCGACG,2.65
